Among all 5,500 compounds or so, about 2,000 (36%) were called active. Another 18% or so got no clear call; they are omitted. Cut-off read from the data, not from the text of the source: active = normalized growth mostly below about 0.91 (no sharp cut-off); inconclusive = no clear call, values can overlap the other calls; inactive = mostly above about 0.92. The list shows a part of the results.
Experiment: chemical genetic growth profiling, strain panel (AID 1159580);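 note: tested at 20 µM; growth read once vehicle control cultures reached saturation at 30 °C; 1 = growth at the plate median or of vehicle wells; lower values mean less growth of the strain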
Details: growth OD
[1] = S. cerevisiae deletion strains, locus YAL013W, strain DEP1, hits give low values
[2] = S. cerevisiae deletion strains, locus YDR150W, strain NUM1, hits give low values
[3] = S. cerevisiae deletion strains, locus YMR263W, strain SAP30, hits give low values
[4] = S. cerevisiae deletion strains, locus YMR307W, strain GAS1, hits give low values
[5] = S. cerevisiae deletion strains, locus YNL322C, strain KRE1, hits give low values
[6] = S. cerevisiae deletion strains, locus YPL055C, strain LGE1, hits give low values
[7] = S. cerevisiae deletion strains, locus YPL241C, strain CIN2, hits give low values

Measured: normalized growth

COc1ccc(/C=C/C(=O)Nc2ccccc2C(=O)O)cc1OC
inactive: [1] 1.03 | S. cerevisiae deletion strains, locus YAL040C, strain CLN3, hits give low values 0.97 | S. cerevisiae deletion strains, locus YCL061C, strain MRC1 (second series), hits give low values 0.99 | [2] 0.994 | S. cerevisiae deletion strains, locus YDR363W, strain ESC2, hits give low values 1.01 | S. cerevisiae deletion strains, locus YER002W, strain NOP16, hits give low values 0.985 | [3] 0.996 | [4] 1.01 | S. cerevisiae deletion strains, locus YNL175C, strain NOP13, hits give low values 0.979 | S. cerevisiae deletion strains, locus YNL197C, strain WHI3, hits give low values 0.964 | S. cerevisiae deletion strains, locus YNL224C, strain SQS1, hits give low values 0.999 | [5] 1.02 | S. cerevisiae deletion strains, locus YOR083W, strain WHI5 (second series), hits give low values 0.964 | [6] 1.05 | [7] 0.991

CC(=O)C1=C(O)C2C3c4c[nH]c5cccc(c45)CC3C(C)(C)N2C1=O (stereo unspecified)
inactive: [1] 0.994 | S. cerevisiae deletion strains, locus YBR021W, strain FUR4, hits give low values 0.983 | S. cerevisiae deletion strains, locus YBR229C, strain ROT2, hits give low values 0.997 | S. cerevisiae deletion strains, locus YCL029C, strain bik1, hits give low values 1 | S. cerevisiae deletion strains, locus YDL035C, strain GPR1, hits give low values 1.01 | S. cerevisiae deletion strains, locus YDL074C, strain BRE1, hits give low values 1.01 | S. cerevisiae deletion strains, locus YDL101C, strain DUN1, hits give low values 1.01 | S. cerevisiae deletion strains, locus YDL134C, strain PPH21, hits give low values 1 | S. cerevisiae deletion strains, locus YDL185W, strain tfp1, hits give low values 0.995 | S. cerevisiae deletion strains, locus YDL192W, strain arf1, hits give low values 1 | S. cerevisiae deletion strains, locus YDR101C, strain arx1, hits give low values 0.995 | [2] 1.01 | S. cerevisiae deletion strains, locus YDR162C, strain NBP2, hits give low values 0.993 | S. cerevisiae deletion strains, locus YDR318W, strain mcm21, hits give low values 1.01 | S. cerevisiae deletion strains, locus YDR388W, hits give low values 1 | S. cerevisiae deletion strains, locus YDR502C, strain sam2, hits give low values 1.01 | S. cerevisiae deletion strains, locus YEL061C, strain CIN8, hits give low values 0.989 | S. cerevisiae deletion strains, locus YER110C, hits give low values 1.01 | S. cerevisiae deletion strains, locus YER155C, strain BEM2, hits give low values 1 | S. cerevisiae deletion strains, locus YER167W, strain BCK2, hits give low values 1.01 | S. cerevisiae deletion strains, locus YGL078C, strain dbp3, hits give low values 1 | S. cerevisiae deletion strains, locus YGL086W, strain mad1, hits give low values 1.01 | S. cerevisiae deletion strains, locus YGL248W, strain PDE1, hits give low values 0.997 | S. cerevisiae deletion strains, locus YGR078C, strain PAC10, hits give low values 0.975 | S. cerevisiae deletion strains, locus YGR135W, strain pre9, hits give low values 0.993 | S. cerevisiae deletion strains, locus YGR229C, strain SMI1, hits give low values 0.971 | S. cerevisiae deletion strains, locus YGR252W, strain gcn5, hits give low values 1.04 | S. cerevisiae deletion strains, locus YHR030C, strain SLT2, hits give low values 1.01 | S. cerevisiae deletion strains, locus YHR079C, strain IRE1 (second series), hits give low values 1.02 | S. cerevisiae deletion strains, locus YHR094C, strain hxt1, hits give low values 1 | S. cerevisiae deletion strains, locus YHR129C, strain ARP1, hits give low values 1 | S. cerevisiae deletion strains, locus YHR200W, strain rpn10, hits give low values 1.01 | S. cerevisiae deletion strains, locus YIL066C, strain RNR3, hits give low values 1.04 | S. cerevisiae deletion strains, locus YIL073C, strain SPO22, hits give low values 1.07 | S. cerevisiae deletion strains, locus YIL125W, strain kgd1, hits give low values 1 | S. cerevisiae deletion strains, locus YIR030C, strain dcg1, hits give low values 1 | S. cerevisiae deletion strains, locus YJL095W, strain BCK1, hits give low values 1 | S. cerevisiae deletion strains, locus YJL134W, strain LCB3, hits give low values 1.01 | S. cerevisiae deletion strains, locus YJL168C, strain set2, hits give low values 1.01 | S. cerevisiae deletion strains, locus YJL187C, strain SWE1 (second series), hits give low values 1.01 | S. cerevisiae deletion strains, locus YJR043C, strain POL32, hits give low values 1.01 | S. cerevisiae deletion strains, locus YJR075W, strain HOC1, hits give low values 1 | S. cerevisiae deletion strains, locus YKL009W, strain mrt4, hits give low values 1.03 | S. cerevisiae deletion strains, locus YKL068W, hits give low values 1 | S. cerevisiae deletion strains, locus YKL085W, strain MDH1 (second series), hits give low values 0.994 | S. cerevisiae deletion strains, locus YKL085W, strain MDH1, hits give low values 0.994 | S. cerevisiae deletion strains, locus YKL190W, strain CNB1, hits give low values 0.99 | S. cerevisiae deletion strains, locus YKR001C, strain vps1, hits give low values 1 | S. cerevisiae deletion strains, locus YLR039C, strain RIC1, hits give low values 0.979 | S. cerevisiae deletion strains, locus YLR058C, strain SHM2, hits give low values 1 | S. cerevisiae deletion strains, locus YLR102C, strain apc9, hits give low values 1.01 | S. cerevisiae deletion strains, locus YLR262C, strain YPT6, hits give low values 0.97 | S. cerevisiae deletion strains, locus YLR268W, strain sec22, hits give low values 0.995 | S. cerevisiae deletion strains, locus YLR330W, strain CHS5, hits give low values 0.992 | S. cerevisiae deletion strains, locus YLR342W, strain FKS1 (second series), hits give low values 1.02 | S. cerevisiae deletion strains, locus YLR371W, strain rom2, hits give low values 1.01 | S. cerevisiae deletion strains, locus YLR418C, strain cdc73, hits give low values 0.99 | S. cerevisiae deletion strains, locus YML016C, strain PPZ1, hits give low values 1 | S. cerevisiae deletion strains, locus YML032C, strain rad52, hits give low values 1.01 | S. cerevisiae deletion strains, locus YML124C, strain tub3, hits give low values 1 | S. cerevisiae deletion strains, locus YMR078C, strain ctf18, hits give low values 1 | S. cerevisiae deletion strains, locus YMR223W, strain ubp8, hits give low values 1.03 | [3] 1.01 | [4] 1.08 | S. cerevisiae deletion strains, locus YNL067W, strain RPL9B, hits give low values 1 | S. cerevisiae deletion strains, locus YNL128W, strain TEP1, hits give low values 0.998 | S. cerevisiae deletion strains, locus YNL153C, strain GIM3, hits give low values 0.999 | S. cerevisiae deletion strains, locus YNL233W, strain BNI4, hits give low values 1.01 | S. cerevisiae deletion strains, locus YNL250W, strain rad50, hits give low values 1.01 | S. cerevisiae deletion strains, locus YNL271C, strain bni1, hits give low values 1.01 | S. cerevisiae deletion strains, locus YNL298W, strain CLA4, hits give low values 0.998 | S. cerevisiae deletion strains, locus YNL307C, strain MCK1, hits give low values 1.02 | [5] 1 | S. cerevisiae deletion strains, locus YNR052C, strain pop2, hits give low values 1.01 | S. cerevisiae deletion strains, locus YOL006C, strain TOP1, hits give low values 1.06 | S. cerevisiae deletion strains, locus YOL012C, strain htz1 0.841 | S. cerevisiae deletion strains, locus YOL147C, strain pex11, hits give low values 1.01 | S. cerevisiae deletion strains, locus YOR061W, strain CKA2, hits give low values 1 | S. cerevisiae deletion strains, locus YOR069W, strain VPS5, hits give low values 0.993 | S. cerevisiae deletion strains, locus YOR136W, strain idh2, hits give low values 1.01 | S. cerevisiae deletion strains, locus YOR144C, strain elg1, hits give low values 1 | S. cerevisiae deletion strains, locus YOR184W, strain ser1, hits give low values 1.03 | S. cerevisiae deletion strains, locus YOR316C, strain cot1, hits give low values 1 | [6] 0.976 | [7] 1.05 | S. cerevisiae deletion strains, locus YPR119W, strain clb2, hits give low values 1 | S. cerevisiae deletion strains, locus YPR141C, strain kar3, hits give low values 1 | S. cerevisiae deletion strains, locus YPR163C, strain tif3, hits give low values 1 | S. cerevisiae deletion strains, locus YPR167C, strain met16, hits give low values 1.01 | S. cerevisiae deletion strains, strain wtn01, hits give low values 0.995 | S. cerevisiae strains, strain wild type, hits give low values 0.971
